Results taken from the supplement of paper PMC6555819.

System: VDR:RXRa (NR concentration 270 nM, RXRa partner concentration 90 nM)
Assay: PBM binding z-score (relative to random genomic background probes); higher = stronger binding; sequences stand for … in GC…GCGATTGACAGCGTAGAATGAAGG
Procedure: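 Protein-binding microarray (Agilent 4x180K custom design, double-stranded 60-nt probes: 5' GC cap, 34-nt variable region, 24-nt constant primer region; full probe sequence given). Purified or IVT nuclear receptor:RXRα heterodimers (3:1 NR:RXRα, mostly 270:90 nM) or homodimers were incubated for 1 h in PBS with 2% milk and no ligand, then detected with Alexa488 antibodies. Fluorescence from o1-orientation probes (~5 replicates averaged) was converted to z-scores against 500 random hg19 background probes. Variable regions are seed direct-repeat (DR0–DR5) sites, all their single-nucleotide variants and half-site ablations.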

Row | Sequence | PBM binding z-score
1 | AGAACGAGGGCATGCTGAGTTGATAGCAGAGTAG | 1.5
2 | TCTAGTTGGTCACGGACGTCACACACGACGGGTA | 0.743
3 | CGTCCAAGGTCAATGCTAGGTCAGTGAAAGCATT | 4.81
4 | CCGACTGGGGCTAAGGTTACCATACTCAGTACGA | 0.0865
5 | CCTGACGGGTCACTCCAGGTTATAGCATCGGAGT | 3.46
6 | ACTAGCAGGCCAAGTTTGGGTAACTCAAACAAAG | -0.517
7 | CGAACTAGATCATTGACAGGACAGTGAATAGTAA | 0.158
8 | CCTTACGGGTCATTGACAGGTTATAGCATTTGGA | 4.11
9 | TCAATTAGTTGATTAGGGCAACCGAAACAGCGGA | 0.35
10 | AGTCATAGTTCATCTAGGTAACGTAAGATATGCT | 2.54
11 | AGAACGAGGGCACGCTGAGATGATAGCAGAGTAG | 0.702
12 | CCTCGGATGACAACAGGAGGTCAGAGCTGCCAGA | 1.55
13 | TGAATGAGGTTAAAGATCAGGTAACGTGGCGTCG | 1.92
14 | CGAACGACGGCATGAGTTGATAGCAAATGCCGAT | -0.72
15 | TCGAGTAGGTGAGTCGGGGCATTCAGCCAACATA | 1.68
16 | ACTGGCAGGCCAAGTTTGGGTCACTCAAACAAAG | 0.456
17 | CCTTACGGGTCACTCCAGGTTATAGTATCGGAGT | 4.39
18 | ATATGGAGGTTATCGGGTCATTCAGTTTGCGCAT | 5.78
19 | CGAACCAGGTCATCCAGGACAGTGAATACATTGA | 5.42
20 | GCAGACAGGTGCAACGCAGGTAACTCAGGGTGGC | -0.467

Row | Sequence | PBM binding z-score
21 | ATCTCTAAGTAAAGATAGTTCAGTGAATGCAAAT | 0.741
22 | CAAACTAGGTCAAAGGCCAAAGTCGAGCCAACCA | 2.6
23 | TAGCCTAGGTCATGGACCAGTATACCACGCGAAC | 2.13
24 | GCTCGGAGGACAAGGTCAGAGCTTTGTCCGTAGA | 1.34
25 | CCTACTGGGCCAAAAAGCTCATTGATGCCGATAA | -0.648
26 | TCTATTAGTTGAAGGGCCACCGACGAGTCCGTTT | 0.591
27 | CCGAGTAGGTTATGGGGCAGTCAGGCAACGGTGA | -0.397
28 | GATACAGGGTCAGGTAGAGGCCAGAGTATGGAAA | 3.35
29 | AGAATGAAGTTACCAAAGATCAGGGAAACGCTTG | -0.38
30 | ATCGAAAGGTCGATGTGAGTATAGAGAAAGGGAA | 1.97
31 | TCAGACAGGTGAAGCTAACTCAGGTACGCAGTCG | 0.334
32 | CGAACGAGGGCAAGAGTTGATAGCAAATGCCGAT | 0.703
33 | GCGACTGGGGCAAAGCAGATTACCATAAGGTTGG | -0.591
34 | CAAACTAGGTCAAGAGATCAAAGTCCGCTTCCCG | 1.59
35 | CCGACTGGGGCAGAAAGGTTACCTTACCATCCGG | 0.875
36 | ATCTCTAGGTAAGACTCAGCTCAGTGAAGAACGC | -0.134
37 | GCTTACGGGTCAAAGGTTGTAGCATGAATAGAAT | 4.66
38 | CCTAGTTGGTCAAGGTCACACTCGCTATAGGTAC | 3.99
39 | CTCGAAAGGTCGTGCTCAAGTGAGTATACCAAAC | 3.13
40 | TTACCAAGGTGAACGTCGTTGATCCCTCTGTAGA | 0.322
